In PubChem BioAssay (Tox21):
Several values for one entry are separate records, joined by “and”; a condition that tells them apart may be missing. Identical values can stand only once. Results filed as inconclusive are left out. Entries that show only a call come without a potency. More than one record can exist for a structure, and the calls need not agree. Activity calls are given as the source filed them. Unless noted, the call rests on the fitted dose curve; in most records, active means well fitted curve in the direction sought with a large enough effect in the repeat runs; inconclusive means weak or mixed curves; inactive means no such curve, though single readings can be large; an effect the other way counts as inactive or inconclusive.

Columns and labels:
[1] = biological target: Retinoic acid receptor RXR-alpha (Homo sapiens) (UniProt P19793); assay: qHTS assay to identify small molecule agonists of the RXR signaling pathway (AID 1159527; calls by dose curve; further: nearly all actives have a fitted effect of over 35% in size; further: potency means the concentration at half of the fitted maximal effect)
Chain of Retinoic acid receptor RXR-alpha (Homo sapiens) (P19793 whole entry, looked up): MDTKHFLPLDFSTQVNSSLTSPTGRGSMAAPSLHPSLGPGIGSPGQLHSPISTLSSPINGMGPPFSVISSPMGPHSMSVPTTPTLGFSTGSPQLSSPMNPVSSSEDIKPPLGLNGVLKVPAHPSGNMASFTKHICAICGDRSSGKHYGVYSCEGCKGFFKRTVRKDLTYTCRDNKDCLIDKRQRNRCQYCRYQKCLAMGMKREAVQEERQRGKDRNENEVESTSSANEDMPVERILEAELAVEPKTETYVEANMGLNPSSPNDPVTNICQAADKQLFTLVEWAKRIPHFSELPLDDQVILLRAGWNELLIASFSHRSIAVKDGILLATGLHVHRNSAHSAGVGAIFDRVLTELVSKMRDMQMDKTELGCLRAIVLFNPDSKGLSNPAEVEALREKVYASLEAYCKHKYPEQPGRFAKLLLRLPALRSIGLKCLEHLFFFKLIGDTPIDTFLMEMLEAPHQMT
How it was run: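 Reporter activation is measured as beta-lactamase activity via FRET substrate cleavage (emission 460/530 nm) in HEK 293T cells expressing an RXR-alpha-driven bla construct, following 16 hr compound exposure at 37 C.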

[2] = qHTS assay to identify small molecule agonists of the RXR signaling pathway - cell viability counter screen (AID 1159529); further: series mostly up to about 77 µM; nearly all actives have a fitted effect of over 50% in size
How it was run: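 Tox21 10K compounds were tested for cytotoxicity against GeneBLAzer RXR-alpha HEK 293T cells grown in 2% charcoal-stripped FBS. Exposure lasted 16 hr at 37 C, 5% CO2; viability read by CellTiter-Glo luminescence.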

[3] = qHTS assay to identify small molecule antagonists of the retinoid acid receptor (RAR) signaling pathway - cell viability counter screen (AID 1159551); further: nearly all actives have a fitted effect of over 35% in size
How it was run: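 In this counter screen, the RARE-luciferase line C3RL4 was exposed for 6 h at 37 C and 5% CO2 to compounds with retinol at 1 uM final. Cellular ATP, read by luminescence, served as the viability measure.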

[4] = qHTS assay to identify small molecule antagonists of the retinoic acid receptor (RAR) signaling pathway (AID 1159552; further: nearly all actives have a fitted effect of over 50% in size; further: potency means the concentration at half of the fitted maximal effect)
How it was run: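 Overnight-plated C3RL4 reporter cells get compound, then retinol to 1 uM final; plates sit 6 hr at 37 C, 5% CO2. A luciferase reagent is added and light output recorded after 30 min at room temperature.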

[5] = qHTS assay to identify small molecule agonists of the retinoic acid receptor (RAR) signaling pathway (AID 1159553); further: potency means the concentration at half of the fitted maximal effect
How it was run: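 In this cell-based screen, 1,000 C3RL4 cells per well were cultured overnight, dosed with test chemicals in DMSO for 6 hr, and assessed for RARE luciferase luminescence.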

[6] = qHTS assay to identify small molecule antagonists of the estrogen related receptor (ERR) signaling pathway from Tox21 library - cell viability counter screen (AID 1224834); further: nearly all actives have a fitted effect of over 30% in size; further: potency means the concentration at half of the fitted maximal effect
How it was run: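 Counter screen run in ERR cells (2,000 cells/well): cells pre-incubated 6 h, then treated with compounds for 17.5 h at 37 C. Fluorescence was read 30 min after CellTiter-Fluor addition.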

[7] = biological target: Luciferin 4-monooxygenase (Photinus pyralis) (UniProt P08659); assay: qHTS assay to identify small molecule inhibitors of firefly luciferase (AID 1224835); further: nearly all actives have a fitted effect of over 25% in size; further: potency means the concentration at half of the fitted maximal effect
Chain of Luciferin 4-monooxygenase (Photinus pyralis) (P08659 whole entry, looked up): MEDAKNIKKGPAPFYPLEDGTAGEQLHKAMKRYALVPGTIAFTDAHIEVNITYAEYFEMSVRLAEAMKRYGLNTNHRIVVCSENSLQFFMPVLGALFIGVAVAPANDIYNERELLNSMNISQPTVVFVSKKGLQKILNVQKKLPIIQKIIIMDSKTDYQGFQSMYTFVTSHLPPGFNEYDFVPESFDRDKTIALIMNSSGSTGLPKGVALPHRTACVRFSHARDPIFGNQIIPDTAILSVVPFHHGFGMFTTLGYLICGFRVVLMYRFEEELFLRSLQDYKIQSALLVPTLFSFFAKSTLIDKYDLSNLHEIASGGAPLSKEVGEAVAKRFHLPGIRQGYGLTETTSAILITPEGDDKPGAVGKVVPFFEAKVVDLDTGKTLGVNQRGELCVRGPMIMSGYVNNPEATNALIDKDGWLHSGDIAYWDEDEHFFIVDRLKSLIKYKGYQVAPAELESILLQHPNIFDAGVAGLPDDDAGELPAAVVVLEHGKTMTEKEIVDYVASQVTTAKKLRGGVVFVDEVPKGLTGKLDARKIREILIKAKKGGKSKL
How it was run: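 Inhibition of purified Photinus luciferase is measured by luminescence. Substrate levels (D-luciferin, ATP) sit at their KM values. Each compound is tested in a concentration series.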

[8] = qHTS assay to identify small molecule agonists of the constitutive androstane receptor (CAR) signaling pathway - cell viability counter screen (AID 1224836); further: nearly all actives have a fitted effect of over 45% in size; further: potency means the concentration at half of the fitted maximal effect
How it was run: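 Fluorescence from CellTiter-Fluor indicates live cells after 23 h exposure. The human hepatoma line expresses hCAR and a CYP2B6-2.2kb reporter. Incubation medium contains 0.75 uM PK11195 (final).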

[9] = qHTS assay to identify small molecule antagonists of the constitutive androstane receptor (CAR) signaling pathway - cell viability counter screen (AID 1224837); further: nearly all actives have a fitted effect of over 45% in size; further: potency means the concentration at half of the fitted maximal effect
How it was run: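 CITCO at 50 nM final was added alongside compounds (15 concentrations) to double-stable hCAR/CYP2B6-2.2kb HepG2 cells. Following 23 hr at 37 C, cell viability was quantified by CellTiter-Fluor fluorescence intensity.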

[10] = biological target: Nuclear receptor subfamily 1 group I member 3 (Homo sapiens) (UniProt Q14994); assay: qHTS assay to identify small molecule antagonists of the constitutive androstane receptor (CAR) signaling pathway (AID 1224838); further: nearly all actives have a fitted effect of over 40% in size; further: potency means the concentration at half of the fitted maximal effect
Chain of Nuclear receptor subfamily 1 group I member 3 (Homo sapiens) (Q14994 whole entry, looked up): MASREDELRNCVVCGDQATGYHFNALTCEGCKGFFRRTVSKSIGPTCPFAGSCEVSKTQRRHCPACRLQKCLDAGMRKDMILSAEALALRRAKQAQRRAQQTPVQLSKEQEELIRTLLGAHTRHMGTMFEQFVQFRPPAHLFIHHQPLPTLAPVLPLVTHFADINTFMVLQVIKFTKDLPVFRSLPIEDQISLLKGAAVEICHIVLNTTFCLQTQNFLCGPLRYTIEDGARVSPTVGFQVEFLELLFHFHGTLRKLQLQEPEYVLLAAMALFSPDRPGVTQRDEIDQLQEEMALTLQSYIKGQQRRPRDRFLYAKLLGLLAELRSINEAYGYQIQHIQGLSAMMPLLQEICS
How it was run: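 Inhibition of CITCO-driven (50 nM final) CYP2B6 reporter expression is measured in HepG2 cells stably carrying hCAR. Fifteen compound concentrations are applied for 24 h at 37 C, followed by luciferase luminescence.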

[11] = biological target: Nuclear receptor subfamily 1 group I member 3 (Homo sapiens) (UniProt Q14994); assay: qHTS assay to identify small molecule agonists of the constitutive androstane receptor (CAR) signaling pathway (AID 1224839); further: nearly all actives have a fitted effect of over 15% in size; further: potency means the concentration at half of the fitted maximal effect
How it was run: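 Stable hCAR/CYP2B6-2.2kb HepG2 line in DMEM with 10% FBS; compounds (15 concentrations) and 0.75 uM PK11195 final, 24 h at 37 C/5% CO2, then ONE-Glo luminescence after 30 min.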

[12] = qHTS assay to identify small molecule antagonists of the estrogen related receptor signaling pathway with the pleiotropic PPARgamma coactivator (PGC) from Tox21 10K library - cell viability counter screen (AID 1224840; active means well fitted cell-killing curve with a large enough effect in the repeat runs, not every such curve was filed as active; further: nearly all actives have a fitted effect of over 40% in size; further: potency means the concentration at half of the fitted maximal effect)
How it was run: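 Readout: fluorescence intensity from CellTiter-Fluor after 30 min at 37 C/5% CO2. Preceded by 17.5 h treatment of PGC/ERR cells with DMSO-dissolved compounds, added 6 h post-seeding.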

[13] = biological target: Thyrotropin receptor (Homo sapiens) (UniProt P16473); assay: qHTS assay to identify small molecule agonists of the thyroid stimulating hormone receptor (TSHR) signaling pathway (AID 1224843; calls by dose curve; further: nearly all actives have a fitted effect of over 45% in size; further: potency means the concentration at half of the fitted maximal effect)
Chain of Thyrotropin receptor (Homo sapiens) (P16473 whole entry, looked up): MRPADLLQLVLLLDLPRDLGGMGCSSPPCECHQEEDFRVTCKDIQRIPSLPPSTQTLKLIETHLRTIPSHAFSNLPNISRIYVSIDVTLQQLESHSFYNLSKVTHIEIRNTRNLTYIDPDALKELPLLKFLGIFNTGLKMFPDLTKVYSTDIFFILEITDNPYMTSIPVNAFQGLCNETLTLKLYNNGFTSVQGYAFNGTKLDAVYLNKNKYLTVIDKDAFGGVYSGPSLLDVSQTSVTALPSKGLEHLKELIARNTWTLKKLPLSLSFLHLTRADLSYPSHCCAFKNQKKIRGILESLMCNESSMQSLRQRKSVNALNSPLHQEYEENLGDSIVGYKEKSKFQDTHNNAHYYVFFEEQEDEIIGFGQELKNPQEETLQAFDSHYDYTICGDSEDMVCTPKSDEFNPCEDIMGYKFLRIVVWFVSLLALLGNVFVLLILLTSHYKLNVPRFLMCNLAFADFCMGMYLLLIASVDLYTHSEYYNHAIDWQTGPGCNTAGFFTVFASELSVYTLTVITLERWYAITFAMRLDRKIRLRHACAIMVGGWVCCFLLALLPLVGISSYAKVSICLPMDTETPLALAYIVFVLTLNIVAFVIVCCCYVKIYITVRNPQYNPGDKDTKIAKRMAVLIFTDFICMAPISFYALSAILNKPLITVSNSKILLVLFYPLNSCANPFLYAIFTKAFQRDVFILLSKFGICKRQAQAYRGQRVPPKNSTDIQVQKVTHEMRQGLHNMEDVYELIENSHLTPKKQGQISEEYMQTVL
How it was run: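 Agonist activity read as cAMP rise via d2/cryptate HTRF competition, 1 h room-temperature detection, in HEK293 cells expressing TSHR. Fifteen-point titrations, each run in triplicate, with a 30 min room-temperature incubation beforehand.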

[14] = qHTS assay to identify small molecule antagonists of the estrogen related receptor signaling pathway with the pleiotropic PPARgamma coactivator (PGC) from Tox21 10K library (AID 1224841; call rule not given here; further: actives are mostly falling curves and most rising ones were filed inactive; nearly all actives have a fitted effect of over 50% in size; further: potency means the concentration at half of the fitted maximal effect)
How it was run: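 One-Glo luminescence, measured after half an hour at room temperature, quantified reporter output of PGC/ERR cells. These had been plated at 2,000 per well, incubated 6 h, dosed with compounds in DMSO, then kept 18 h at 37 C.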

[15] = qHTS assay to identify small molecule agonists of the estrogen related receptor signaling pathway with the pleiotropic PPARgamma coactivator (PGC) from Tox21 10K library (AID 1224842); further: nearly all actives have a fitted effect of over 15% in size; further: potency means the concentration at half of the fitted maximal effect
How it was run: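 Luminescence from One-Glo (30 min, room temperature) measured after PGC/ERR cells had 18 h at 37 C with pinned compound (23 nL in DMSO). Cells had been seeded at 2,000 per well and pre-incubated 6 h.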

[16] = qHTS assay to identify small molecule antagonists of the estrogen related receptor (ERR) signaling pathway - cell viability counter screen (AID 1224818); further: series mostly up to about 46 µM
How it was run: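 Viability of ERR cells, CellTiter-Fluor fluorescence; 17.5 h compound exposure at 37 C, DMSO vehicle; 30 min reagent incubation at 37 C/5% CO2.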

[17] = qHTS assay to identify small molecule antagonists of the estrogen related receptor (ERR) signaling pathway (AID 1224819; further: series mostly up to about 46 µM; nearly all actives have a fitted effect of over 50% in size)
How it was run: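 Seed ERR cells 2,000/well; rest 6 h at 37 C/5% CO2; pin compounds in DMSO; incubate 18 h at 37 C; add One-Glo; wait 30 min at room temperature; measure luminescence.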

[18] = qHTS assay to identify small molecule agonists of the estrogen related receptor (ERR) signaling pathway (AID 1224820)
How it was run: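 After 6 h plating (2,000 cells/well) and 18 h compound treatment at 37 C, ERR cells were lysed with One-Glo and luminescence read after 30 min at room temperature.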

[19] = system: estrogen-related receptor alpha (ERRalpha) with PGC-1alpha coactivator, human; assay: qHTS assay to identify small molecule antagonists of the estrogen related receptor signaling pathway with the pleiotropic PPARgamma coactivator (PGC) (AID 1224821; calls by dose curve)
How it was run: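 Luminescence from One-Glo luciferase reagent (30 min, room temperature) measured after 18 h compound treatment at 37 °C. Cells carry the PGC/ERR reporter and were seeded 6 h prior to dosing.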

[20] = qHTS assay to identify small molecule agonists of the estrogen related receptor signaling pathway with the pleiotropic PPARgamma coactivator (PGC) (AID 1224823)
How it was run: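 Luminescence from One-Glo reagent (30 min, room temperature) was read after 18 h compound treatment at 37 C of PGC/ERR cells plated 6 h beforehand; compounds delivered in DMSO by pin tool.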

Row | Compound | Potency [1] | Potency [2] | outcome [3] | Potency [4] | Potency [5] | Potency [6] | Potency [7] | Potency [8] | Potency [9] | Potency [10] | Potency [11] | Potency [12] | Potency [13] | Potency [14] | Potency [15] | outcome [16] | Potency [17] | outcome [18] | outcome [19] | outcome [20]
1 | CN(C)Cc1cc(CN(C)C)c(O)c(CN(C)C)c1 | inactive | inactive | inactive | inactive | inactive | inactive | inactive | inactive | inactive | inactive | inactive | inactive | inactive |  |  |  |  |  |  | 
2 | OC[C@@H](O)[C@@H](O)[C@H](O)[C@H](O)CO | inactive | inactive | inactive | inactive | inactive | inactive | inactive | inactive | inactive |  |  | inactive |  | inactive | inactive |  |  |  |  | 
3 | CCCCOCCOCCOC(C)=O | inactive | inactive | inactive | inactive | inactive | inactive | inactive | inactive | inactive | inactive | inactive | inactive |  | inactive | inactive |  |  |  |  | 
4 | COCCOCCOC | inactive | inactive | inactive | inactive | inactive | inactive | inactive | inactive | inactive | inactive | inactive | inactive | inactive |  |  |  |  |  |  | 
5 | CC(C)CC(C)CC(O)CC(C)C (stereo not given) | inactive | inactive | inactive | inactive | inactive | inactive | inactive | inactive | inactive | inactive | inactive | inactive |  | inactive | inactive |  |  |  |  | 
6 | CCc1cc(C(N)=S)ccn1 | inactive | inactive | inactive | inactive | inactive | inactive |  | inactive | inactive |  |  | inactive |  |  |  |  |  |  |  | 
7 | CC(C)=CCC/C(C)=C/CO | inactive | inactive | inactive |  |  | inactive | inactive | inactive | inactive |  |  | inactive | inactive |  |  |  |  |  |  | 
8 | Oc1cccc(O)c1 |  | inactive | inactive | inactive | inactive | inactive | inactive | inactive | inactive |  |  | inactive |  | 18.8 nM (active) and inactive | inactive |  |  |  |  | 
9 | Cc1ccc(O)c(-n2nc3ccccc3n2)c1 | inactive | inactive |  | inactive | 1.52 µM (active) and 1.93 µM (active) and 2.98 µM (active) | inactive | 2.5 µM (active) and 1.59 µM (active) and 3.09 µM (active) | inactive | inactive | inactive | 24.1 µM (active) and 21.7 µM (active) and 8.41 µM (active) | inactive |  | inactive | 27.1 µM (active) and 8.63 µM (active) and 11.9 µM (active) |  |  |  |  | 
10 | CC(=O)OC/C=C(C)/C=C/C=C(C)/C=C/C1=C(C)CCCC1(C)C |  | inactive | inactive |  |  | inactive | inactive | inactive | inactive | inactive | inactive | inactive | inactive |  |  |  |  |  |  | 
11 | CC1=NN(c2ccccc2)C(=O)C1 | inactive | inactive | inactive | inactive | inactive | inactive | inactive | inactive | inactive |  |  | inactive | inactive |  |  |  |  |  |  | 
12 | CO[C@H]1C=CO[C@@]2(C)Oc3c(C)c(O)c4c(O)c(c(/C=N/N5CCN(C)CC5)c(O)c4c3C2=O)NC(=O)/C(C)=C\C=C[C@H](C)[C@H](O)[C@@H](C)[C@@H](O)[C@@H](C)[C@H](OC(C)=O)[C@@H]1C | inactive | inactive | inactive | inactive | inactive | 27.4 µM (active) and 31 µM (active) and 23.7 µM (active) |  | 27.4 µM (active) | 30.8 µM (active) | 54.8 µM (active) and inactive | inactive | 27.4 µM (active) |  | 48.8 µM (active) and 23.7 µM (active) | inactive |  |  |  |  | 
13 | CCOC(=O)C(C)(C)Oc1ccc(Cl)cc1 | inactive | inactive | inactive |  |  | inactive | inactive | inactive | inactive |  |  | inactive | inactive | inactive | inactive | inactive | inactive | inactive | inactive | inactive
14 | NCCNc1cccc2ccccc12 | inactive | inactive | inactive | 30.6 µM (active) and 23.7 µM (active) |  | 68.5 µM (active) and inactive | inactive | inactive | inactive | inactive | inactive | inactive |  |  |  |  |  |  |  | 
15 | COc1ccc(O)cc1 | inactive | inactive | inactive |  |  | inactive | inactive | inactive | inactive |  |  | inactive | inactive |  |  |  |  |  |  | 
16 | C#C[C@]1(O)CC[C@H]2[C@@H]3CCC4=CC(=O)CC[C@@H]4[C@H]3CC[C@@]21CC | inactive | inactive | inactive |  |  | inactive and 54.5 µM (active) | inactive | inactive | inactive |  |  | inactive | inactive |  |  |  |  |  |  | 
17 | O=[N+]([O-])c1ccc(O)cc1 | inactive | inactive | inactive | inactive | inactive | 50.4 µM (active) and 30.6 µM (active) and 54.5 µM (active) | inactive | 50.4 µM (active) |  | inactive | inactive | 30.6 µM (active) |  |  |  |  |  |  |  | 
18 | Cc1cccc(Nc2cc(Cl)nc(SCC(=O)O)n2)c1C |  | inactive | inactive | inactive | inactive | inactive | inactive | inactive | inactive | inactive | inactive | inactive | inactive |  |  |  |  |  |  | 
19 | COC(=O)c1ccc(O)cc1 | inactive and 6.16 µM (active) | inactive | inactive | inactive | inactive | inactive | inactive | inactive | inactive |  |  | inactive | inactive |  |  |  |  |  |  | 
20 | O=C(O)CCCCC1CCSS1 (stereo not given) | inactive | inactive | inactive |  |  | inactive | inactive | inactive | inactive |  |  | inactive |  | inactive | inactive |  |  |  |  | 
21 | COC1=CC(=O)C[C@@H](C)[C@]12Oc1c(Cl)c(OC)cc(OC)c1C2=O | inactive | inactive | inactive | 9.6 µM (active) | inactive |  | inactive | inactive | inactive | 9.6 µM (active) and 13.7 µM (active) | inactive | inactive | 9.6 µM (active) and 17.2 µM (active) | inactive | inactive |  |  |  |  | 
